# Structures can show the parent of a compound that is named as a salt.
# What was measured:
# [1] = system: Vero E6 infected with SARS-CoV-2; experiment: morphology score (similarity to uninfected cells); higher = more like uninfected cells; details: 24 h
# [2] = system: Vero E6 infected with SARS-CoV-2; experiment: SARS-CoV-2 infection rate relative to infected DMSO; higher = more infection, active = 60 or less; details: 24 h
SMILES,morphology score [1],SARS-CoV-2 infection rate [2]
CC(=O)Oc1c(C)cc(OCC(O)CNC(C)C)c(C)c1C (centres undefined) [metipranolol] (10 µM),-0.0461,108% (inactive)
COc1cc(NS(=O)(=O)c2ccc(N)cc2)nc(OC)n1 [sulphadimethoxine] (10 µM),-0.00223,103% (inactive)
C[C@@H]1c2ccccc2CN1CC1=NCCN1 (racemic) (10 µM),0.0304,92.5% (inactive)
Nc1ccc(S(=O)(=O)Nc2ccccn2)cc1 [sulfapyridine] (10 µM),0.0798,102% (inactive)
Nc1ncnc2c1ncn2[C@@H]1O[C@H](CO)[C@@H](O)[C@H]1O [adenosine] (10 µM),0.0109,109% (inactive)
Cc1cc(O)cc(C)c1Cl [chloroxylenol] (10 µM),0.0293,99% (inactive)
NCCc1c[nH]c2ccc(C(N)=O)cc12 [5-carboxamidotryptamine] (10 µM),0.0259,103% (inactive)
CCOC(=O)Nc1cc(-c2ccc(C)c(NS(C)(=O)=O)c2)nn2c(C)nnc12 [bromosporine] (10 µM),-0.021,111% (inactive)
O=[N+]([O-])c1ccccc1S(=O)(=O)NCC1CCC(CNC[C@H]2CCc3ccccc3C2)CC1 (some centres undefined) (0.833333 µM),-0.0186,97.5% (inactive)
C[C@@H]1O[C@@H]1P(=O)(O)O (10 µM),0.00316,104% (inactive)
CC(C)[N+](C)(CCC(C(N)=O)(c1ccccc1)c1ccccc1)C(C)C [isopropamide-iodide] (10 µM),0.192,100% (inactive)
CC(=O)O[C@H]1C[C@@H]2CC[C@@H]3[C@H](CC[C@@]4(C)[C@H]3C[C@H](N3CC[N+](C)(C)CC3)[C@@H]4OC(C)=O)[C@@]2(C)C[C@@H]1N1CC[N+](C)(C)CC1 [pipecuronium] (10 µM),0.0487,106% (inactive)
C1=C2CCCN[C@H]2[C@@H]2C[C@H]1[C@H]1CCCCN1C2 [aloperine] (10 µM),0.199,102% (inactive)
O=C(Nc1ccc(Oc2ccc(Cl)cn2)c(Cl)c1)c1ccccn1 (10 µM),0.0983,102% (inactive)
CN[C@H](C(=O)N[C@H](C(=O)N(C)[C@H](/C=C(\C)C(=O)O)C(C)C)C(C)(C)C)C(C)(C)c1ccccc1 [taltobulin] (10 µM),-0.171,98% (inactive)
COc1ccc(NC(=O)c2ccc(-c3ccc(-c4noc(C)n4)cc3C)cc2)cc1OCCN(C)C (0.833333 µM),0.282,53% (active)
O=C(O)c1cc2cccc([N+](=O)[O-])c2[nH]1 (10 µM),-0.0876,100% (inactive)
CN[C@@H](C)C(=O)N[C@H](C(=O)N1CCC[C@H]1C(=O)Nc1sc(-c2ncco2)nc1-c1ccccc1)C1CCCCC1 (10 µM),0.185,102% (inactive)
Cc1nc(C#Cc2ccnc(Cl)c2)c(C)n1-c1ccc(F)cc1 [basimglurant] (10 µM),0.114,112% (inactive)
O=C(NCCCN1CCCCCC1)C(c1ccccc1)C1CCCCC1 (centres undefined) (10 µM),0.404,75.5% (inactive)
CCNC(=O)C#Cc1ccc2c(C(=Nc3ccc(CN(C)C)cc3)c3ccccc3)c(O)[nH]c2c1 (0.833333 µM),-0.154,99% (inactive)

SMILES,morphology score [1],SARS-CoV-2 infection rate [2]
COc1cc2nc(C3CC3)nc(N3CCN(c4ccccc4OC)CC3)c2cc1OC (0.833333 µM),0.157,99% (inactive)
C[C@H](Nc1ncnc2nc[nH]c12)c1cc2cccc(Cl)c2c(=O)n1-c1ccccc1 [duvelisib] (0.833333 µM),0.0653,99% (inactive)
CCOCc1cc(OC)c(-c2ccc(C[C@H](NC(=O)c3c(F)cccc3F)C(=O)O)cc2)c(OC)c1 [firategrast] (10 µM),-0.05,105% (inactive)
N[C@@]1(C(=O)O)CC[C@H]2[C@H](C(=O)O)[C@H]21 [eglumetad] (10 µM),-0.0541,114% (inactive)
O=C[C@H](O)[C@@H](O)[C@H](O)CO [xylose] (10 µM),-0.0367,108% (inactive)
COc1ccc(CNC(=O)Nc2ncc([N+](=O)[O-])s2)cc1 (10 µM),-0.141,106% (inactive)
CC1(C)N=C(N)N=C(N)N1OCCCOc1cc(Cl)c(Cl)cc1Cl (10 µM),0.205,89.5% (inactive)
CCc1nc(C(N)=O)c(Nc2ccc(N3CCC(N4CCN(C)CC4)CC3)c(OC)c2)nc1NC1CCOCC1 [gilteritinib] (0.833333 µM),0.272,91.5% (inactive)
CCn1c2ccccc2c2cc(CNC)ccc21 (10 µM),0.514,56% (active)
O=S(=O)(O)CCSSCCS(=O)(=O)O [dimesna] (10 µM),0.144,104% (inactive)
COC(=O)N[C@H](C(=O)N[C@@H](Cc1ccccc1)[C@@H](O)CN(Cc1ccc(-c2ccccn2)cc1)NC(=O)[C@@H](NC(=O)OC)C(C)(C)C)C(C)(C)C [atazanavir] (10 µM),0.129,112% (inactive)
CCOC(=O)[C@H](Cc1ccccc1)NC(=O)c1cc(Cl)c(OCCN2CCN(C)CC2)c(Cl)c1O (10 µM),0.414,76.5% (inactive)
CC[C@H](Nc1ncnc2[nH]cnc12)c1nc2cccc(F)c2c(=O)n1-c1ccccc1 [idelalisib] (10 µM),-0.015,116% (inactive)
N#Cc1c(-c2ccccc2)cc(-c2cc(Br)ccc2O)[nH]c1=O (10 µM),0.048,110% (inactive)
CN(C(=O)Cc1ccccc1)[C@H](CN1CCCC1)c1ccccc1 (10 µM),0.0751,102% (inactive)
O=C(O)c1ccc2c(c1)nc(Nc1cccc(Cl)c1)c1ccncc12 (10 µM),0.237,103% (inactive)
CN1CC(=O)NC1=N [creatinine] (10 µM),0.0578,99.5% (inactive)
CCOc1ccc(Cc2cc([C@]34OC[C@](CO)(O3)[C@@H](O)[C@H](O)[C@H]4O)ccc2Cl)cc1 [ertugliflozin] (10 µM),-0.0565,107% (inactive)
Oc1ccc(C2CNCCc3c2cc(O)c(O)c3Cl)cc1 (centres undefined) [fenoldopam] (10 µM),0.226,95% (inactive)
COc1cc(/C=C(\C#N)C(N)=O)cc(CSc2nc3ccccc3s2)c1O [tyrphostin-AG-825] (10 µM),-0.108,108% (inactive)
O=c1[nH]c2ccc(Cl)cc2c(N[C@@H]2CN3CCC2CC3)c1-c1nc2ccccc2[nH]1 (10 µM),-0.162,110% (inactive)

SMILES,morphology score [1],SARS-CoV-2 infection rate [2]
[I-].[K+] [potassium-iodide] (10 µM),-0.0371,114% (inactive)
COc1ccc(C2=N[C@@H](c3ccc(Cl)cc3)[C@@H](c3ccc(Cl)cc3)N2C(=O)N2CCNC(=O)C2)c(OC(C)C)c1 [nutlin-3] (0.833333 µM),0.101,117% (inactive)
CC=CC1=C(C(=O)O)N2C(=O)[C@@H](NC(=O)[C@H](N)c3ccc(O)cc3)[C@H]2SC1 (mixture of isomers) [cefprozil] (10 µM),0.273,99% (inactive)
COc1ccc(-n2nc(C(F)(F)F)cc2-c2ccc(Cl)cc2)cc1 (0.833333 µM),-0.0472,101% (inactive)
Clc1ccc(C(Cn2ccnc2)OCc2c(Cl)cccc2Cl)c(Cl)c1 (centres undefined) [isoconazole] (10 µM),0.222,104% (inactive)
COc1cc(C(C)=O)ccc1O [apocynin] (10 µM),0.331,97% (inactive)
O=c1[nH]c2cc(C(F)(F)F)c(N3CCOCC3)cc2n(CP(=O)(O)O)c1=O (10 µM),0.119,99% (inactive)
CC(C)NCC(O)c1ccccc1Cl (centres undefined) [clorprenaline] (10 µM),0.125,96.5% (inactive)
COc1cccc2c1C(=O)c1c(O)c3c(c(O)c1C2=O)C[C@@](O)(C(=O)CO)C[C@@H]3O[C@H]1C[C@H](N)[C@@H](O)[C@H](C)O1 [Epirubicin Hydrochloride] (10 µM),-0.016,108% (inactive)
C[N+](C)(C)CCCCCC[N+](C)(C)C [hexamethonium] (10 µM),-0.257,114% (inactive)
C[C@@H](N)[C@H]1CC[C@H](C(=O)Nc2ccncc2)CC1 (10 µM),0.243,106% (inactive)
CC(=O)NCCCCCC(=O)O [acexamic-acid] (10 µM),-0.0574,112% (inactive)
O=C(C=Cc1ccccc1)NC(NC(=S)Nc1ccc(Cl)cc1)C(Cl)(Cl)Cl (centres undefined) (10 µM),-0.143,106% (inactive)
CC1(C)CCC(C)(C)c2cc(Cn3cccn3)c(/C=C/c3ccc(C(=O)O)cc3)cc21 [palovarotene] (10 µM),-0.127,108% (inactive)
COc1cccc(OC)c1OCCNC[C@H]1COc2ccccc2O1 (10 µM),0.138,108% (inactive)
CN(C)CCN1C(=O)c2cccc3cc(N)cc(c23)C1=O [amonafide] (0.833333 µM),0.15,102% (inactive)
COc1ccc(-c2cc(=O)c3c(OC)c(OC)c(OC)c(OC)c3o2)cc1OC [nobiletin] (10 µM),0.322,110% (inactive)
CC(=O)OCC(=O)[C@@]1(O)CC[C@H]2[C@@H]3CCC4=CC(=O)CC[C@]4(C)[C@H]3[C@@H](O)C[C@@]21C [hydrocortisone-acetate] (10 µM),-0.00868,110% (inactive)
COc1cc(N2CCC(N)CC2)ccc1Nc1ncc(Cl)c(-c2c[nH]c3ccccc23)n1 (0.833333 µM),0.205,102% (inactive)
Fc1ccc(-c2nc3n(c2-c2ccncc2)CCS3)cc1 (10 µM),0.209,94% (inactive)

# Source: the supplement of paper PMC13380429
